Experiments:
Test in all cases: PBM binding z-score (relative to random genomic background probes); higher = stronger binding; sequences stand for … in GC…GCGATTGACAGCGTAGAATGAAGG
[1] = tested on: RARb homodimer (NR concentration 270 nM)
In short: (§1)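 Probes were double-stranded and carried 34-nt variable regions with direct-repeat seeds, single-nucleotide variants, half-site ablations and random human genomic background sequences, printed on custom Agilent 4×180K protein-binding microarrays. Arrays were incubated 1 h with ligand-free nuclear receptor dimers in PBS pH 7.4, 2% milk, 0.02% Triton X-100, 1 mM DTT, 0.2 mg/mL BSA and 0.4 mg/ml salmon testes DNA. Antibodies against each partner (one per run) detected binding, and scanned fluorescence was regression-normalized. Binding z-scores use the random background probes as reference.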

[2] = tested on: RARg:RXRa (NR concentration 270 nM, RXRa partner concentration 90 nM)
In short: as §1

[3] = tested on: RARg homodimer (NR concentration 270 nM)
In short: as §1

[4] = tested on: RXRa DBDmut IVT, anti-RXR (DBD mutation: RXRa K156A/R161A, NR concentration 90 nM)
In short: as §1

[5] = tested on: RXRa homodimer (NR concentration 180 nM)
In short: as §1

[6] = tested on: THRa:RXRa (NR concentration 90 nM, RXRa partner concentration 90 nM)
In short: as §1

[7] = tested on: THRa homodimer (NR concentration 90 nM)
In short: as §1

[8] = tested on: VDR homodimer (NR concentration 270 nM)
In short: as §1

Sequence	PBM binding z-score [1]	PBM binding z-score [2]	PBM binding z-score [3]	PBM binding z-score [4]	PBM binding z-score [5]	PBM binding z-score [6]	PBM binding z-score [7]	PBM binding z-score [8]
CCTACTGGGCCAAGGTAATTGATCAGTCAAAGCA	0.0571	-0.354	-0.0827	-0.902	-0.382	0.383	-0.112	-0.51
CTTCCAAGGTGAACAAGGTCGTTGATTACTATTC	2.18	1.8	1.62	1.57	1.69	3.41	2.03	2.34
CCTTACGGGTCAAGGTTATAGAACGGGTGGTACG	3.67	4.92	4.97	0.482	5.58	3.02	0.782	1.14
ATATGTAGGTTACATCCGGGTCATTGAGGCTATG	3	3.72	2.07	1.25	3.12	3.92	2.69	2.7
GCTGCTATGTCAACTGATGGTCAGCTAAAGCTCG	0.659	0.506	0.101	0.137	-0.00112	-0.0819	-1.13	-0.702
TCGAGTAGGTTAACAATGGGGCATTCAGCTTTCT	0.737	1.49	0.51	0.509	0.809	0.284	-0.587	-0.182
AGAATGAGGTTAACATCAGGGAAACAGAATACAT	0.933	2.72	2.01	1.29	3.24	2.91	0.858	0.64

Reference: the supplement of paper PMC6555819
